Data published in PubChem BioAssay (Tox21).
Records with an inconclusive call do not appear. Active and inactive are the calls of the source. Unless noted, the call rests on the fitted dose curve; in most records, active means well fitted curve in the direction sought with a large enough effect in the repeat runs; inconclusive means weak or mixed curves; inactive means no such curve, though single readings can be large; an effect the other way counts as inactive or inconclusive.

Assays:
[1] = qHTS assay for small molecules that induce genotoxicity in human embryonic kidney cells expressing luciferase-tagged ATAD5 (AID 651632); further: nearly all actives have a fitted effect of over 15% in size; further: potency means the concentration at half of the fitted maximal effect
Procedure, shortened: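 HEK293T cells carrying a luciferase reporter tagged to ATAD5 were exposed to compound or DMSO vehicle for 16 hr at 37C, 5% CO2. Amplite was added, and after 30 min at room temperature luciferase activity was read as a marker of ATAD5 induction.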

[2] = qHTS assay for small molecule agonists of the p53 signaling pathway - cell viability (AID 651633; calls by dose curve; further: nearly all actives have a fitted effect of over 30% in size; further: potency means the concentration at half of the fitted maximal effect)
Procedure, shortened: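 p53RE-bla cells were treated with compound for 16 hours at 37 C. Cytotoxicity was then measured as CellTiter-Glo luminescence after 30 min at room temperature.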

[3] = qHTS assay for small molecules that induce genotoxicity in human embryonic kidney cells expressing luciferase-tagged ATAD5 - cell viability (AID 651634; calls by dose curve; further: nearly all actives have a fitted effect of over 25% in size; further: potency means the concentration at half of the fitted maximal effect)
Procedure, shortened: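 HEK293T cells expressing luciferase-tagged ATAD5 were exposed to compound or DMSO for 15.5 hr at 37C, 5% CO2. Viability was then read as live-cell protease activity by CellTiter-Fluor fluorescence after 30 min at 37C.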

[4] = qHTS assay to test for compound auto fluorescence at 590 nm (red) in HepG2 cells (AID 720674); further: on the % scale 0 is the no-effect control and ±100 the full control effect
Procedure, shortened: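 HepG2 cells, 2,000 per well in MEM with 10% FBS, attached overnight at 37 C, then got 23 nL compound or DMSO. After 1 hr at 37 C, 5% CO2, red fluorescence was read at 540/590 nm against Rose Bengal sodium as reference.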

[5] = qHTS assay to test for compound auto fluorescence at 535 nm (green) in HepG2 cells (AID 720675); further: on the % scale 0 is the no-effect control and ±100 the full control effect
[6] = qHTS assay to test for compound auto fluorescence at 460 nm (blue) in HEK293 cells (AID 720678); further: on the % scale 0 is the no-effect control and ±100 the full control effect
Procedure, shortened: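 Cells were seeded and left to adhere for 4-5 hr at 37C. Compounds were then pin-transferred. After an overnight incubation at 37C under 5% CO2, intrinsic fluorescence at 405/460 nm was measured and referenced to triamterene.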

[7] = qHTS assay to test for compound auto fluorescence at 590 nm (red) in HEK293 cells (AID 720679); further: on the % scale 0 is the no-effect control and ±100 the full control effect
Procedure, shortened: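 Each well held 2,000 HEK293 cells in medium containing 10% dialyzed FBS. Following 4-5 hr attachment at 37C, 23 nL test compound or DMSO was added; plates sat overnight, and red fluorescence (540/590nm) was recorded.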

[8] = qHTS assay to test for compound auto fluorescence at 535 nm (green) in HEK293 cells (AID 720680); further: on the % scale 0 is the no-effect control and ±100 the full control effect
[9] = qHTS assay to test for compound auto fluorescence at 460 nm (blue) in HEK293 cell free culture (AID 720681); further: on the % scale 0 is the no-effect control and ±100 the full control effect
Procedure, shortened: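 Compounds were added to cell-free DMEM with 10% FBS and fluorescence read directly. The blue channel used 405 nm excitation and 460 nm emission, with triamterene as the reference fluorophore.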

[10] = qHTS assay to test for compound auto fluorescence at 535 nm (green) in HEK293 cell free culture (AID 720682); further: on the % scale 0 is the no-effect control and ±100 the full control effect
Procedure, shortened: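 Read-out: 485/535 nm fluorescence intensity, calibrated against fluorescein. Medium only (DMEM + 10% FBS, no cells); test compound or DMSO vehicle added by pintool before plate reading.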

[11] = qHTS assay to test for compound auto fluorescence at 590 nm (red) in HEK293 cell free culture (AID 720683); further: on the % scale 0 is the no-effect control and ±100 the full control effect
Procedure, shortened: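 Cell-free wells of DMEM with 10% FBS received compound, and intrinsic fluorescence was read at excitation/emission 540/590 nm. Values expressed as equivalence to Rose Bengal sodium.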

[12] = qHTS assay to test for compound auto fluorescence at 590 nm (red) in HepG2 cell free culture (AID 720684); further: on the % scale 0 is the no-effect control and ±100 the full control effect
Procedure, shortened: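 Compound was pinned into wells holding MEM with 10% FBS and no cells, and red fluorescence was read at Ex/Em 540/590 nm. Signal is expressed as auto fluorescence equivalency relative to Rose Bengal sodium.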

[13] = qHTS assay to test for compound auto fluorescence at 460 nm (blue) in HepG2 cell free culture (AID 720685); further: on the % scale 0 is the no-effect control and ±100 the full control effect
Procedure, shortened: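 Compound (23 nL) or DMSO pinned into cell-free MEM with 10% FBS; blue fluorescence read at 405/460 nm excitation/emission, expressed as auto-fluorescence equivalency to triamterene.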

[14] = qHTS assay to test for compound auto fluorescence at 460 nm (blue) in HepG2 cells (AID 720687); further: on the % scale 0 is the no-effect control and ±100 the full control effect
Procedure, shortened: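 HepG2 cells in MEM with 10% FBS, attached overnight at 37 C, were exposed to compound or DMSO for 1 hr at 37 C, 5% CO2. Blue fluorescence was read at 405/460 nm, with triamterene as reference fluorophore.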

[15] = biological target: Glucocorticoid receptor (Homo sapiens) (UniProt P04150); assay: qHTS assay to identify small molecule agonists of the glucocorticoid receptor (GR) signaling pathway (AID 720691; active means well fitted activation curve with a large enough effect in the signal ratio in the repeat runs, not every such curve was filed as active; the % refers to the signal ratio; further: potency means the concentration at half of the fitted maximal effect); conditions: GR-bla HeLa, beta-lactamase reporter ratio, 18 h; activation: at 62.4 µM (top of the series) unless noted
Chain of Glucocorticoid receptor (Homo sapiens) (P04150 whole entry, looked up): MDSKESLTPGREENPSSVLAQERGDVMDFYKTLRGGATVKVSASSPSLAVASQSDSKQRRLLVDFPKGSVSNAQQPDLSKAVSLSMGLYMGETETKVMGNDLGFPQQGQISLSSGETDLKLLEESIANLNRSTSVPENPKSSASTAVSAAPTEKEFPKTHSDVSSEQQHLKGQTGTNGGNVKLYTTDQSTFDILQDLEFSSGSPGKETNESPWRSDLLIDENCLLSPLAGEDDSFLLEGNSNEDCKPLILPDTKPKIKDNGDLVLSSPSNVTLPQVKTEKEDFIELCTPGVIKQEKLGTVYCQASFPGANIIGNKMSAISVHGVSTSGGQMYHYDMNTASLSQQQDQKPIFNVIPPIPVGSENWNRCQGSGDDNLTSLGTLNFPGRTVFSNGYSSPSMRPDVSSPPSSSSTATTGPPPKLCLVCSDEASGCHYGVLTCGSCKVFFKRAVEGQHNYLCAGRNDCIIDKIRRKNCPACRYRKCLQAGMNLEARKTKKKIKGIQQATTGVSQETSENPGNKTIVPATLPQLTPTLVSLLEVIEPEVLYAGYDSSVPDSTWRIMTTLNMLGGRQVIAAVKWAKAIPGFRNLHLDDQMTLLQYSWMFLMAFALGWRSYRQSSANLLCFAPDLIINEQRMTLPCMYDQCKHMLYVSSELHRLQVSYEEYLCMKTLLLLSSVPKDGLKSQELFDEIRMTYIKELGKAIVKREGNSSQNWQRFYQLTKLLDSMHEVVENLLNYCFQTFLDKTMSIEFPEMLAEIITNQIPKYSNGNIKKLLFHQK
Procedure, shortened: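 GR-bla HeLa cells (beta-lactamase reporter under glucocorticoid response element) were plated 4 h at 37 C/5% CO2, given compounds in DMSO, and incubated 18 h at 37 C. LiveBLAzer B/G FRET substrate was added for 2 h at room temperature, then fluorescence intensity read.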

[16] = qHTS assay for small molecule disruptors of the mitochondrial membrane potential - cell viability (AID 720634; calls by dose curve; further: nearly all actives have a fitted effect of over 20% in size; further: potency means the concentration at half of the fitted maximal effect)
Procedure, shortened: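 HepG2 cells seeded overnight at 37 C, then exposed to compound or DMSO for 1 hr at 37 C, 5% CO2. m-MPI dye added, then CellTiter-Glo for 30 min at room temperature; viability read as ATP luminescence.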

[17] = qHTS assay to test for compound auto fluorescence at 535 nm (green) in HepG2 cell free culture (AID 720686); further: on the % scale 0 is the no-effect control and ±100 the full control effect
[18] = biological target: Glucocorticoid receptor (Homo sapiens) (UniProt P04150); assay: qHTS assay to identify small molecule antagonists of the glucocorticoid receptor (GR) signaling pathway (AID 720692; active means well fitted inhibition curve with a large enough effect in the signal ratio in the repeat runs, not every such curve was filed as active; the % refers to the signal ratio; further: on the % scale 0 is the no-effect control and ±100 the full control effect)
Procedure, shortened: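 GR-bla HeLa cells (beta-lactamase reporter under glucocorticoid response element) were pre-plated 4 h at 37 C, treated with compounds plus 5 nM dexamethasone (final) for 18 h, then read by LiveBLAzer B/G FRET fluorescence after 2 h.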

[19] = qHTS assay for small molecule disruptors of the mitochondrial membrane potential (AID 720635); further: potency means the concentration at half of the fitted maximal effect
Procedure, shortened: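 HepG2 cells exposed to compound 1 hr at 37C, then Mito-MPS dye 30 min. Ratio read of aggregate (540/590 nm) versus monomer (490/535 nm) fluorescence.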

Nc1ccc(N)c2c1C(=O)c1ccccc1C2=O
active: Potency [3] 27.3 µM
inactive: Potency [1] | Potency [2] | Potency [4] | Potency [5] | outcome [6] | Potency [7] | outcome [8] | outcome [9] | outcome [10] | Potency [11] | Potency [12] | outcome [13] | outcome [14] | Potency [15]

CN(C)CCN(Cc1ccccc1)c1ccccn1
inactive: Potency [1] | Potency [2] | Potency [3] | Potency [16] | Potency [4] | Potency [5] | outcome [6] | outcome [9] | outcome [10] | Potency [12] | outcome [13] | Potency [17] | outcome [14] | Potency [15] | Potency [18]

CCCOC(C(=O)OC1CCN(C)CC1)(c1ccccc1)c1ccccc1
inactive: Potency [1] | Potency [2] | Potency [3] | Potency [16] | Potency [4] | Potency [5] | outcome [6] | Potency [7] | outcome [8] | outcome [9] | outcome [10] | Potency [11] | Potency [12] | outcome [13] | Potency [17] | outcome [14] | Potency [15] | Potency [18]

COc1ccc(C(=O)Nc2nc3ccccc3c(NCc3ccccc3)c2C#N)cc1
active: Potency [19] 5.45 µM
inactive: Potency [1] | Potency [2] | Potency [3] | Potency [4] | Potency [5] | outcome [6] | Potency [7] | outcome [8] | outcome [9] | outcome [10] | Potency [11] | Potency [12] | outcome [13] | Potency [17] | outcome [14]

CCOC(=O)COC(=O)c1cc(Oc2ccc(C(F)(F)F)cc2Cl)ccc1[N+](=O)[O-]
inactive: Potency [1] | Potency [2] | Potency [3] | Potency [4] | Potency [5] | outcome [6] | Potency [7] | outcome [8] | outcome [9] | outcome [10] | Potency [11] | Potency [12] | outcome [13] | Potency [17] | outcome [14]
active: Potency [19] 61.1 µM

CCCCCCCCCCCCN1CCCCCC1=O
inactive: Potency [1] | Potency [4] | Potency [5] | outcome [6] | Potency [7] | outcome [8] | outcome [9] | outcome [10] | Potency [11] | Potency [12] | outcome [13] | outcome [14]
active: Potency [2] 15.4 µM | Potency [16] 27.3 µM | Potency [19] 27.3 µM

O=C(Cl)c1cc(C(=O)Cl)cc(C(=O)Cl)c1
inactive: Potency [1] | Potency [2] | Potency [3] | Potency [16] | Potency [4] | Potency [5] | outcome [6] | outcome [9] | outcome [10] | Potency [11] | Potency [12] | outcome [13] | Potency [17] | outcome [14]

C[Si](C)(CCCN)O[Si](C)(C)CCCN
inactive: Potency [1] | Potency [2] | Potency [16] | Potency [4] | Potency [5] | outcome [6] | Potency [7] | outcome [8] | outcome [9] | outcome [10] | Potency [11] | Potency [12] | outcome [13] | Potency [17] | outcome [14] | Potency [15] | Potency [18]

CCCCCCCCCCCc1ccccc1
inactive: Potency [1] | Potency [2] | Potency [3] | Potency [16] | Potency [4] | Potency [5] | outcome [6] | outcome [9] | outcome [10] | Potency [11] | Potency [12] | outcome [13] | Potency [17] | outcome [14] | Potency [15]

O=C(O)C1(C(=O)Nc2ccc(Cl)cc2Cl)CC1
inactive: Potency [2] | Potency [3] | Potency [4] | Potency [5] | outcome [6] | Potency [7] | outcome [9] | outcome [10] | Potency [11] | Potency [12] | outcome [13] | Potency [17] | outcome [14]
active: Potency [1] 1.93 µM | Potency [19] 8.63 µM

CN1CCC(N(Cc2cccs2)c2ccccc2)CC1
inactive: Potency [1] | Potency [2] | Potency [3] | Potency [16] | Potency [4] | Potency [5] | outcome [6] | Potency [7] | outcome [8] | outcome [9] | outcome [10] | Potency [11] | Potency [12] | outcome [13] | Potency [17] | outcome [14] | Potency [15]

CCN(CC)CCOC(=O)C(c1ccccc1)C1CCCCC1 (stereo not given)
inactive: Potency [1] | Potency [2] | Potency [3] | Potency [16] | Potency [5] | Potency [7] | outcome [9] | outcome [10] | Potency [11] | Potency [12] | outcome [13] | outcome [14] | Potency [15] | Potency [18]

CCC(Cl)CCC(Cl)C(Cl)CC(Cl)C(Cl)C(Cl)CCl (stereo not given)
inactive: Potency [1] | Potency [2] | Potency [3] | Potency [16] | Potency [4] | Potency [5] | outcome [6] | Potency [7] | outcome [8] | outcome [9] | outcome [10] | Potency [12] | outcome [13] | Potency [17] | outcome [14] | Potency [15] | Potency [18]

Brc1c2ccccc2c(Br)c2ccccc12
inactive: activation [1] 1.86% [at 8.08 µM] | activity change, negative = cytotoxicity [2] 12.3% [at 8.08 µM] | activity, negative = cytotoxicity [3] 21.9% [at 8.08 µM] | activity change, negative = cytotoxicity [16] -7.1% [at 8.08 µM] | fluorescence, % of fluorescein control [5] 0.0196% [at 3.72 µM] | fluorescence, % of fluorescent control [7] -0.0447% [at 3.72 µM] | fluorescence, % of fluorescein [8] 0.0022% [at 3.72 µM] | fluorescence, % of fluorescent control [9] 0.357% [at 3.72 µM] | activity change [10] -0.0415% [at 3.72 µM] | fluorescence, % of fluorescent control [11] 0.0422% [at 3.72 µM] | fluorescence, % of Rose Bengal [12] 0.241% [at 3.72 µM] | fluorescence, % of fluorescent control [13] 0.581% [at 3.72 µM] | fluorescence, % of fluorescein control [17] 0.0474% [at 3.72 µM] | fluorescence, % of fluorescent control [14] 1.18% [at 3.72 µM]
active: Potency [15] 882 nM

OC(C#CCN1CCCC1)(c1ccccc1)c1ccccc1
inactive: Potency [1] | Potency [2] | Potency [16] | Potency [4] | Potency [5] | outcome [6] | Potency [7] | outcome [8] | outcome [9] | outcome [10] | Potency [11] | Potency [12] | outcome [13] | Potency [17] | outcome [14] | Potency [15]
